The panel holds about 83,000 compounds, 20% with a hit somewhere; the sample as a whole holds those more often.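 A percent growth of 40 corresponds to 60% growth inhibition; 0 means no net growth; -100 means all cells died. Active threshold: below 10.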 A number with no mark means an inactive call. Active and inactive are the calls of the source. *1 amine or outer side, *2 acyl side, *3 side chain or, on linkers, in order; H or OH if unused. Where a SMILES comes first, the peptide text is derived from it. Bridges are numbered along the chain shown (N, C = ends). Roman numbers before positions name the chains, in order. [ ]: non-standard residue; d: D form. The star is where a group is joined. ξ: configuration not given here. Actinocin(1to9) = Cc1c2oc3c(C)ccc(C(=O)[*:2])c3nc-2c(C(=O)[*:1])c(N)c1=O; X5 = CCC(=O)CC1CC(C)CC(C(=O)[*:2])N1[*:1]; NMeV = CN[CH](C(=O)O)C(C)C; X4 = CCCCCCCCC(C)C(=O)*; ξD = NC(CC(=O)O)C(=O)O; Aib = CC(C)(N)C(=O)O; X6 = CC(CN(C)CCO)N*; Sar = CNCC(=O)O

This test concerns NCI/ADR-RES ovarian. The experiment in a line: NCI-60 one-dose screen, 48 h (100 = growth as untreated, 0 = no growth, -100 = all killed). The note with it: 10 µM unless noted. The protocol:
Growth inhibition of the NCI/ADR-RES human […] tumor cell line is measured as a screen for anti-cancer activity. Cells are grown in 96 well plates and exposed to the test compound for 48 hours. Compounds are tested at a single concentration, which is 10^-5 M for most compounds. The reported endpoint is percent growth (GI% or GIPRCNT), where numbers from 0 - 100% represent growth inhibition, and numbers from -100% - 0 represent cell death. For example, a value of 40 represents 60% growth inhibition. A value of 0 means no net growth occurred over the course of the experiment. A value of -40 indicates 40% of cells at the beginning of the experiment died by the end of the experiment. A value of -100 means all cells are dead at the end of the experiment.
NCI-60 Human Tumor Cell Lines Screen was performed using the standard one-dose NCI protocol, which is described in more detail at https://dtp.cancer.gov/discovery_development/nci-60/default.htm.
Compounds with GIPRCNT values below 10 were considered active. Activity score was based on GIPRCNT using the following formula: […]
Score is 0 for GIPRCNT values of 100 or above, 50 for GIPRCNT values of 0, and 100 for GIPRCNT values of -100.
Consider `CN(C)c1ccc(C(C#N)(c2ccccc2)c2ccc(N(C)C)cc2)cc1`, for which the growth is 73.8%.
Consider `N#Cc1c2ccccc2nc2ccccc12`, for which the growth is 100%.
As for `CC(=O)N1CC(=O)NC1=S`, the growth was 104%.
For `Oc1ccc(Br)cc1Sc1cc(Br)ccc1O` the value was 31.4%; for `CCCCCCCCCCCCN1C(C)=CS/C1=C\C=C\c1scc(C)[n+]1CCCCCCCCCCCC`, 68%; for `COc1cc(/C=C2\SC(=S)N(/C=C/c3nc4ccccc4[nH]c3=O)C2=O)cc(OC)c1OC`, 86.6%.
With `CC(C)(C)c1ccc(CCO)cc1`, the growth was 101%.
For `COC(=O)c1ccc(=O)c2nc3/c(=C/O)c(O)cc(=O)c3[nH]c12` the value was 11%; for `Oc1ccc(Cl)cc1Cc1cc(Cl)ccc1O`, 4.47% (active).
For `Cc1cccc2c(N)c3ccccc3nc12` the value was -47.5% (active); for `CC(C)=CCCC(C)C1=C(O)C(=O)C(C)=CC1=O` (stereo not given), 95%.
Then `Nc1ccc(C(=O)/C=C/c2ccccc2)cc1`, with 101%.
As for `CCC(C)C1NC(=O)C(NC(=O)c2c3nc4c(C(=O)NC5C(=O)NC(C(C)CC)C(=O)N6CCCC6C(=O)N(C)CC(=O)N(C)C(C(C)C)C(=O)OC5C)ccc(C)c4oc-3c(C)c(=O)c2N)C(C)OC(=O)C(C(C)C)N(C)C(=O)CN(C)C(=O)C2CCCN2C1=O` (stereo not given) (I: TIP[Sar][NMeV] / II: TIP[Sar][NMeV]; ester I:1-I:C, II:1-II:C; linker I:N-II:N via Actinocin(1to9); configuration not given here), the growth was -42.7% (active).
Regarding `CCOc1ccc(C(CN2CCOCC2)C(C)=O)cc1OC` (stereo not given), the growth is 107%.
For `CN(C)c1ccc(C(=C2C=CC(=[N+](C)C)C=C2)c2ccc(N(C)C)cc2)cc1` the value was -18.8% (active); for `O=C(O)c1cc2c(s1)C(=O)c1sccc1C2=O`, 15.1%.
For `CC(C)c1ccc(C(=O)OC2CCCC2)cc1` the value was 99.9%; for `Cc1ccc(/C=C2\CNC/C(=C\c3ccc(C)cc3)C2=O)cc1`, -51.3% (active).
Then `COc1c(C)c2c(c(O)c1C/C=C(\C)CCC(=O)O)C(=O)OC2`, with 31.2%; and `CSc1nc(C)c(C(=O)CCN2CCN(c3ccccn3)CC2)s1`, with 110%.
As for `N=C1C=C(N)C(=O)c2ccccc21`, the growth is -76.4% (active).
Consider `O=C(CCl)N(c1ccccc1)c1ccccc1`, for which the growth was 108%.
For the compound `NCC(=O)NC(CC(=O)O)C(=O)O` (stereo not given) (H-Gly-[ξD]-OH), the growth was 104%.
On to `CN1CCC(CN2c3ccccc3Sc3ccccc32)C1` (stereo not given), for which the growth is 85.8%.
For `COc1ccc(NC(=O)/C(=C/N2C(=O)/C(=C/c3ccc(OC)c(OC)c3)NC2=S)C(C)=O)cc1`, the growth was 77.6%.
For `COc1ccc2c(c1)c(CC(=O)O)c(C)n2C(=O)c1ccc(Cl)cc1` the value was 98%; for `O=C(NNc1ccccc1)OCc1ccccc1`, 55.2%; for `c1ccc(-c2cccc(-c3ccccn3)n2)nc1`, 1.8% (active).
For the compound `CCCCCCCCCCCC[n+]1ccc(CCCCCCCCC)cc1`, the growth was 35.8%.
Turning to `CC(C)Nc1ccc(Nc2ccc(NC(C)C)cc2)cc1`, the growth was 95.5%.
Then `O=[N+]([O-])c1ccc([I+]c2ccccc2)cc1`, with 28.9%; and `O=C1CSC(=S)N1Cc1cccnc1`, with 106%.
For `CCOc1ccc2c(c1)/C(=C\C=C\C1CC(C)C3CC(OCC)CCC3N1CC)CC(C)N2CC` (stereo not given) the value was 60.8%.
Then `OC(CSc1ccccc1)CN1CCN(c2ccc(Cl)cc2)CC1` (stereo not given), with 89.1%; and `CCCCCCCCC(C)C(=O)N1CCCC1C(=O)N1C(CC(=O)CC)CC(C)CC1C(=O)NC(C)C(=O)NC(C)(C)C(=O)NC(C)(C)C(=O)NC(C(=O)NC(C)C(=O)NC(C)(C)C(=O)NC(C)(C)C(=O)NC(C)CN(C)CCO)C(C)CC` (stereo not given) (X4-P[X5]A[Aib][Aib]IA[Aib][Aib]-X6; configuration not given here), with -36.9% (active).
For `Cc1ccccc1N=C(N)Nc1ccccc1C` (tested in a mixture with another compound), the growth was 79.3%.
On to `O=C1C=CC(=O)N1C1CCCCCCCCCCC1`, for which the growth is 102%.
Turning to `N=C(N)Sc1cccc[n+]1[O-]`, the growth is 53.5%.
For `O=C1C=C(Cl)C(=O)c2ccccc21` the value was 102%.
For `CCCCC(C=O)(C=C=C(C)C)CC` (stereo not given) the value was 106%.

The record behind these values is PubChem BioAssay (NCI).
